# This is a sample that favours compounds with a hit; in the whole collection about 10% have one here.
# JMJD2A Tudor inh – qHTS Assay for Inhibitors of JMJD2A-Tudor Domain. Lysine-specific demethylase 4A (Homo sapiens), O75164. AlphaScreen JMJD2A-Tudor / H3K4me3 peptide binding. Potency, µM (series often up to 114 µM), for inactives: at the highest dose activity change, negative = inhibition, hits mostly inhibitors. hit rate 4.4% among 390,000; further: potency means the concentration at half of the fitted maximal effect; on the % scale 0 is the no-effect control and ±100 the full control effect; nearly all actives have a fitted effect of over 50% in size
# BAZ2B inh – qHTS Assay for Inhibitors of BAZ2B; hit rate 4.4% among 360,000; AID 504333, 2011; Bromodomain adjacent to zinc finger domain protein 2B (Homo sapiens), Q9UIF8; Potency, µM (highest dose often 114 µM), inactives show top-dose activity change, negative = inhibition, actives largely listed as inhibitors; AlphaScreen BAZ2B-H3K14Ac peptide displacement; further: potency means the concentration at half of the fitted maximal effect; on the % scale 0 is the no-effect control and ±100 the full control effect; nearly all actives have a fitted effect of over 60% in size
#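 BAZ2B (50 nM) with biotin-H3(5-23)K14Ac peptide (50 nM) in PBS pH 7.4, 0.01% Tween-20, preformed 30 min, then compound 30 min at room temperature; top concentration 110uM. AlphaScreen streptavidin donor/nickel chelate acceptor beads (10 ug/mL final), 20 min dark, signal read.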
# HP1b chromo inh – HTS for Inhibitors of HP1-beta Chromodomain Interactions with Methylated Histone Tails; Chromobox protein homolog 1 (Homo sapiens), P83916; AlphaScreen HP1-beta / biotin-H3K9me3 peptide binding; Potency, µM (titrated, usually from 114 µM), without a hit: at the highest dose activity change, negative = inhibition, most hits filed as inhibitors; hit rate 0.56% among 390,000; AID 540317, 2011; further: potency means the concentration at half of the fitted maximal effect; nearly all actives have a fitted effect of over 70% in size
# Target sequence (P83916 whole entry, looked up): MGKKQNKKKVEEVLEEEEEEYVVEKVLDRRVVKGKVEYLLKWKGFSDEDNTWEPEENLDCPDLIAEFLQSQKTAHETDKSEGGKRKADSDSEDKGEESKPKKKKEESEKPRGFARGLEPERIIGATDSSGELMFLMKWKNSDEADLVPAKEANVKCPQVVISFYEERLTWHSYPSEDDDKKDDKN
#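 AlphaScreen: HP1-beta (50 nM) preformed 30 min with biotin-H3(1-18)K9me3 peptide (50 nM) in PBS pH 7.4, 0.01% Tween-20. Compound added for 30 min at RT, then streptavidin donor/nickel chelate acceptor beads (10 ug/mL) for 30 min.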
# G9a block – qHTS Assay for Inhibitors of Histone Lysine Methyltransferase G9a. hit rate 8.8% among 350,000. Potency, µM (top dose mostly 102 µM), for inactives: top-dose activity, negative = inhibition, usual class: inhibitors. G9a H3K9 monomethylation, AlphaScreen, 2 h; further: potency means the concentration at half of the fitted maximal effect; on the % scale 0 is the no-effect control and ±100 the full control effect; nearly all actives have a fitted effect of over 75% in size
# Target sequence (Q96KQ7 913-1193 limits assumed): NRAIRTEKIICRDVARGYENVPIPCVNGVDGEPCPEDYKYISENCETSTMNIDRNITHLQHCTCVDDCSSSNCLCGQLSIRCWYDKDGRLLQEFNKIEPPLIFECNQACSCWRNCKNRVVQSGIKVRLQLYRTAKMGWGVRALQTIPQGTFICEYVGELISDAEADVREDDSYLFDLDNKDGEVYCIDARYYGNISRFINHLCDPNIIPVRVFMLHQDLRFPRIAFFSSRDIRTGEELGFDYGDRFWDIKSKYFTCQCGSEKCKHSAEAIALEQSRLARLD
#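 Compounds were preincubated with 20 nM G9a for 15 min, after which biotinylated H3K9 peptide (500 nM) and SAM (20 uM) started a 2 h room-temperature reaction. Monomethylated product was quantified by antibody-based AlphaScreen chemiluminescence.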
# Six1-Eya2 inh – qHTS Assay for Inhibitors of the Six1/Eya2 Interaction. Homeobox protein SIX1 (Homo sapiens) + Protein phosphatase EYA2 (Homo sapiens), …. AlphaScreen GST-Six1/His-Eya2 binding, biochemical; active compounds read low. activity change, % (test concentration not listed). hit rate 0.56% among 360,000; in the data active means activity change below about -65%; inconclusive means mostly about -30% to -63%; further: on the % scale 0 is the no-effect control and ±100 the full control effect
#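 Compounds are tested against tagged Six1 and Eya2 proteins bridged by glutathione donor and nickel acceptor beads; after a one-hour incubation at 37 °C without light, AlphaScreen emission is recorded.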
# CtBP-E1A inh – qHTS Assay for Inhibitors of the CtBP/E1A Interaction; hit rate 0.49% among 340,000; AID 651724, 2012; AlphaScreen GST-E1A/His-CtBP binding, 1536-well; active compounds read low; activity change, % (test concentration not listed); in the data active means activity change below about -65%; inconclusive means mostly about -30% to -63%; further: on the % scale 0 is the no-effect control and ±100 the full control effect
#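 Protein mix (5X: 125 nM each GST-E1A, His-CtBP) was incubated with pinned compound 2 h at 37 deg C in dark, in 50 mM Tris pH 8.0 buffer with 300 mM NaCl. Glutathione donor and nickel acceptor beads followed; AlphaScreen signal read after 1 h.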
# Starred values were filed as active, the others as inactive; ? = inconclusive; · = not tested or not shown; ! = not active in a repeat; [ ] = another dose, or the depositor's remark. Unless noted, the call rests on the fitted dose curve; in most records, active means well fitted inhibition curve with a large enough effect; inconclusive means small, poorly fitted or top-dose-only effect; inactive means no such curve, though single readings can be large or run the other way.
SMILES,JMJD2A Tudor inh,BAZ2B inh,HP1b chromo inh,G9a block,Six1-Eya2 inh,CtBP-E1A inh
CCCC(=O)Nc1ccccc1C(=O)OCc1cc(=O)n2nc(C(C)C)sc2n1,-7%,-10%,18%,19%[59 µM],·,·
O=C(Nc1cccc(-c2nc3ncccc3o2)c1)c1ccc(-c2cccc(Cl)c2Cl)o1,-11%,?,17%,?,·,·
Cc1nc(-c2ccccn2)nc(SCC(=O)N2CCOCC2)c1Cl,-15%,5%,2%,20µM*,-4,·
CC(=O)CC(=O)Nc1ccc(Nc2ccccc2)cc1,-24%,?,8%,71µM*,-1,0
COc1ccc(-c2noc(N3CCN(c4ccc(C)cc4)C(C)C3)n2)cc1OC (stereo not drawn),-30%,-16%,-6%,-1%[59 µM],·,·
Cn1c(=O)[nH]c(=O)c2c1nc(SCCO)n2Cc1ccccc1Cl,?,-2%,-10%,45µM*,-7,-17
CCCCn1c(=N)c(S(=O)(=O)c2ccc(Cl)cc2)cc2c(=O)n3cccc(C)c3nc21,16%,8%,58%,-5%[59 µM],·,·
CCCCNC(=O)CS(=O)Cc1nc(-c2cccs2)oc1C (stereo not drawn),-9%,-2%,35%,50µM*,5,-4
CC(C)CCSc1nnc2n(-c3ccccc3)c(=O)c3c4c(sc3n12)CC(C)CC4 (stereo not drawn),-17%,-2%,31%,7%[59 µM],·,·
N[C@@H](CO)c1cn([C@@H](Cc2cc3ccccc3[nH]2)C(=O)N2CCNCC2)nn1,79µM*,50µM*,27%,-6%[12.7 µM],-25,-11
c1ccc2c(Cc3c[nH]c4ccccc34)c[nH]c2c1,·,·,·,8.9µM*!,·,·
CN(C)S(=O)(=O)c1ccc(C(=O)Nc2nnc(-c3cccs3)o2)cc1,79µM*,?,66%,11%,-14,·
CCOc1ccc(CNCCN2CCCC2)cc1,13µM*,56µM*,?,2.8µM*,-8,1
O=C(N/N=C/c1cccc(F)c1)c1cc(-c2ccco2)nc2ccccc12,?,6.3µM*,28µM*,?,-29,-1
S=C1NC2(CCCCC2)Nc2ccccc21,-17%,?,7%,45µM*,-14,-9
CCOC(=O)c1ccc(NS(=O)(=O)c2cc3c(cc2C)n(C)c(=O)c(=O)n3C)cc1,-6%,0%,32%,-4%[59 µM],·,·
COc1ccc(/C=C/C(=O)N(CC(C)C)C2CCS(=O)(=O)C2)cc1 (stereo not drawn),5%,8%,29%,3%,-1,4
CCCC(=O)NC(=S)Nc1ccc(NC(=O)c2cccs2)cc1,-7%,3%,44%,11µM*,-3,8
O=C1C(=O)N(Cc2cccnc2)C(c2cccc(O)c2)/C1=C(\O)c1ccc2c(c1)OCCO2 (stereo not drawn),13%,?,33%,35µM*,-13,·
CC(=O)c1ccc(-c2ccc(C(=O)NC3CC(C)(C)NC(C)(C)C3)o2)cc1,-22%,-4%,17%,40µM*,-18,-8
COC(=O)c1c(NC(=O)Nc2ccc(Cl)cc2)sc(C)c1C,-13%,-1%,14%,5%[59 µM],-2,0
COc1ccc2c(c1)c1c(c(=O)n(-c3ccc(OC)c(OC)c3)c(=O)n1CC(=O)N1CCCC1)n2C,-9%,-18%,9%,-32%[59 µM],·,·
Cc1cccc(NC(=S)N2CCN(S(=O)(=O)c3ccccc3)CC2)c1,-19%,-23%,30%,?,-1,2

# Screening results as filed in PubChem BioAssay.
